Experimental data reported in PubChem BioAssay AID1159580 (chemical genetic matrix, 2015).
About 2,000 (36%) of roughly 5,500 compounds were called active. Inconclusive results (about 18%) are left out. Rule as the data show it: active = normalized growth mostly below about 0.91 (no sharp cut-off); inconclusive = no clear call, values can overlap the other calls; inactive = mostly above about 0.92. This is one part of the list.

Assay: chemical genetic growth profiling, strain panel (AID 1159580);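 also: tested at 20 µM; growth read once vehicle control cultures reached saturation at 30 °C; 1 = growth at the plate median or of vehicle wells; lower values mean less growth of the strain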
Conditions: growth OD
[1] = S. cerevisiae deletion strains, locus YBR229C, strain ROT2, hits give low values
[2] = S. cerevisiae deletion strains, locus YDL101C, strain DUN1, hits give low values
[3] = S. cerevisiae deletion strains, locus YDL134C, strain PPH21, hits give low values
[4] = S. cerevisiae deletion strains, locus YEL061C, strain CIN8, hits give low values
[5] = S. cerevisiae deletion strains, locus YGR078C, strain PAC10, hits give low values
[6] = S. cerevisiae deletion strains, locus YHR030C, strain SLT2, hits give low values
[7] = S. cerevisiae deletion strains, locus YJR043C, strain POL32, hits give low values
[8] = S. cerevisiae deletion strains, locus YKL190W, strain CNB1, hits give low values
[9] = S. cerevisiae deletion strains, locus YLR039C, strain RIC1, hits give low values
[10] = S. cerevisiae deletion strains, locus YLR262C, strain YPT6, hits give low values
[11] = S. cerevisiae deletion strains, locus YPL055C, strain LGE1, hits give low values
[12] = S. cerevisiae deletion strains, locus YPL241C, strain CIN2, hits give low values

Measured: normalized growth

O=C1NC(c2c(F)cccc2Cl)Nc2ccccc21 (stereo not drawn)
inactive: S. cerevisiae deletion strains, locus YAL013W, strain DEP1, hits give low values 1.01 | [1] 1.01 | S. cerevisiae deletion strains, locus YCL061C, strain MRC1, hits give low values 1.03 | [2] 1.02 | [3] 1 | S. cerevisiae deletion strains, locus YDR150W, strain NUM1, hits give low values 0.987 | [4] 1 | [5] 1.03 | S. cerevisiae deletion strains, locus YGR229C, strain SMI1, hits give low values 0.988 | [6] 1 | S. cerevisiae deletion strains, locus YHR087W, strain rtc3, hits give low values 1.02 | S. cerevisiae deletion strains, locus YJL187C, strain SWE1, hits give low values 1 | [7] 0.998 | S. cerevisiae deletion strains, locus YJR075W, strain HOC1, hits give low values 0.998 | [8] 1.01 | [9] 0.94 | S. cerevisiae deletion strains, locus YLR058C, strain SHM2 (second series), hits give low values 1.02 | S. cerevisiae deletion strains, locus YLR085C, strain ARP6, hits give low values 0.984 | [10] 0.926 | S. cerevisiae deletion strains, locus YML094W, strain GIM5, hits give low values 1.05 | S. cerevisiae deletion strains, locus YMR219W, strain ESC1, hits give low values 1 | S. cerevisiae deletion strains, locus YMR263W, strain SAP30, hits give low values 0.978 | S. cerevisiae deletion strains, locus YNL153C, strain GIM3, hits give low values 1.01 | S. cerevisiae deletion strains, locus YNL298W, strain CLA4 (second series), hits give low values 0.979 | S. cerevisiae deletion strains, locus YNL322C, strain KRE1, hits give low values 1 | S. cerevisiae deletion strains, locus YNR030W, strain Alg12, hits give low values 1.02 | [11] 1 | [12] 1.04 | S. cerevisiae deletion strains, locus YPR135W, strain CTF4, hits give low values 1.06 | S. cerevisiae strains, strain wild type, hits give low values 1.01

CCC(CCC(C)C1CCC2C3CC=C4C[C@@H](OC(C)=O)CC[C@]4(C)C3CC[C@]12C)C(C)C (stereo partly drawn)
inactive: S. cerevisiae deletion strains, locus YBR021W, strain FUR4, hits give low values 0.996 | [1] 0.99 | S. cerevisiae deletion strains, locus YCL029C, strain bik1, hits give low values 0.996 | S. cerevisiae deletion strains, locus YDL035C, strain GPR1, hits give low values 1.04 | S. cerevisiae deletion strains, locus YDL074C, strain BRE1, hits give low values 1.07 | [2] 0.979 | [3] 1.01 | S. cerevisiae deletion strains, locus YDL185W, strain tfp1, hits give low values 0.974 | S. cerevisiae deletion strains, locus YDL192W, strain arf1, hits give low values 1 | S. cerevisiae deletion strains, locus YDR101C, strain arx1, hits give low values 1.02 | S. cerevisiae deletion strains, locus YDR162C, strain NBP2, hits give low values 1 | S. cerevisiae deletion strains, locus YDR318W, strain mcm21, hits give low values 0.976 | S. cerevisiae deletion strains, locus YDR388W, hits give low values 0.963 | S. cerevisiae deletion strains, locus YDR502C, strain sam2, hits give low values 0.968 | [4] 1 | S. cerevisiae deletion strains, locus YER110C, hits give low values 0.968 | S. cerevisiae deletion strains, locus YER155C, strain BEM2, hits give low values 0.981 | S. cerevisiae deletion strains, locus YER167W, strain BCK2, hits give low values 1.01 | S. cerevisiae deletion strains, locus YGL078C, strain dbp3, hits give low values 0.964 | S. cerevisiae deletion strains, locus YGL086W, strain mad1, hits give low values 0.992 | S. cerevisiae deletion strains, locus YGL248W, strain PDE1, hits give low values 0.982 | [5] 0.989 | S. cerevisiae deletion strains, locus YGR135W, strain pre9, hits give low values 0.945 | S. cerevisiae deletion strains, locus YGR252W, strain gcn5, hits give low values 0.941 | [6] 0.991 | S. cerevisiae deletion strains, locus YHR079C, strain IRE1 (second series), hits give low values 0.977 | S. cerevisiae deletion strains, locus YHR094C, strain hxt1, hits give low values 0.976 | S. cerevisiae deletion strains, locus YHR129C, strain ARP1, hits give low values 0.998 | S. cerevisiae deletion strains, locus YHR200W, strain rpn10, hits give low values 0.975 | S. cerevisiae deletion strains, locus YIL066C, strain RNR3, hits give low values 1.02 | S. cerevisiae deletion strains, locus YIL073C, strain SPO22, hits give low values 1.01 | S. cerevisiae deletion strains, locus YIL125W, strain kgd1, hits give low values 0.987 | S. cerevisiae deletion strains, locus YIR030C, strain dcg1, hits give low values 0.968 | S. cerevisiae deletion strains, locus YJL095W, strain BCK1, hits give low values 0.991 | S. cerevisiae deletion strains, locus YJL134W, strain LCB3, hits give low values 0.991 | S. cerevisiae deletion strains, locus YJL168C, strain set2, hits give low values 0.96 | S. cerevisiae deletion strains, locus YJL187C, strain SWE1 (second series), hits give low values 0.979 | [7] 1.05 | S. cerevisiae deletion strains, locus YKL009W, strain mrt4, hits give low values 1.03 | S. cerevisiae deletion strains, locus YKL068W, hits give low values 0.987 | S. cerevisiae deletion strains, locus YKL085W, strain MDH1 (second series), hits give low values 0.989 | S. cerevisiae deletion strains, locus YKL085W, strain MDH1, hits give low values 0.989 | [8] 1 | S. cerevisiae deletion strains, locus YKR001C, strain vps1, hits give low values 0.995 | [9] 1.07 | S. cerevisiae deletion strains, locus YLR058C, strain SHM2, hits give low values 1 | S. cerevisiae deletion strains, locus YLR102C, strain apc9, hits give low values 0.978 | [10] 1.08 | S. cerevisiae deletion strains, locus YLR268W, strain sec22, hits give low values 1.02 | S. cerevisiae deletion strains, locus YLR330W, strain CHS5, hits give low values 0.993 | S. cerevisiae deletion strains, locus YLR342W, strain FKS1 (second series), hits give low values 1.09 | S. cerevisiae deletion strains, locus YLR371W, strain rom2, hits give low values 0.993 | S. cerevisiae deletion strains, locus YLR418C, strain cdc73, hits give low values 0.959 | S. cerevisiae deletion strains, locus YML016C, strain PPZ1, hits give low values 1.01 | S. cerevisiae deletion strains, locus YML032C, strain rad52, hits give low values 1.01 | S. cerevisiae deletion strains, locus YML124C, strain tub3, hits give low values 0.98 | S. cerevisiae deletion strains, locus YMR078C, strain ctf18, hits give low values 0.962 | S. cerevisiae deletion strains, locus YMR223W, strain ubp8, hits give low values 0.992 | S. cerevisiae deletion strains, locus YMR307W, strain GAS1, hits give low values 1.06 | S. cerevisiae deletion strains, locus YNL067W, strain RPL9B, hits give low values 0.974 | S. cerevisiae deletion strains, locus YNL128W, strain TEP1, hits give low values 1.01 | S. cerevisiae deletion strains, locus YNL233W, strain BNI4, hits give low values 0.98 | S. cerevisiae deletion strains, locus YNL250W, strain rad50, hits give low values 0.947 | S. cerevisiae deletion strains, locus YNL271C, strain bni1, hits give low values 0.957 | S. cerevisiae deletion strains, locus YNL298W, strain CLA4, hits give low values 0.997 | S. cerevisiae deletion strains, locus YNL307C, strain MCK1, hits give low values 0.975 | S. cerevisiae deletion strains, locus YNR052C, strain pop2, hits give low values 0.961 | S. cerevisiae deletion strains, locus YOL006C, strain TOP1, hits give low values 1.2 | S. cerevisiae deletion strains, locus YOL012C, strain htz1 1.41 | S. cerevisiae deletion strains, locus YOL147C, strain pex11, hits give low values 0.989 | S. cerevisiae deletion strains, locus YOR061W, strain CKA2, hits give low values 1.01 | S. cerevisiae deletion strains, locus YOR069W, strain VPS5, hits give low values 0.99 | S. cerevisiae deletion strains, locus YOR136W, strain idh2, hits give low values 0.975 | S. cerevisiae deletion strains, locus YOR144C, strain elg1, hits give low values 0.97 | S. cerevisiae deletion strains, locus YOR184W, strain ser1, hits give low values 1.04 | S. cerevisiae deletion strains, locus YOR316C, strain cot1, hits give low values 0.978 | [11] 1.03 | [12] 0.984 | S. cerevisiae deletion strains, locus YPR119W, strain clb2, hits give low values 0.971 | S. cerevisiae deletion strains, locus YPR141C, strain kar3, hits give low values 0.975 | S. cerevisiae deletion strains, locus YPR163C, strain tif3, hits give low values 0.982 | S. cerevisiae deletion strains, locus YPR167C, strain met16, hits give low values 0.967 | S. cerevisiae deletion strains, strain wtn01, hits give low values 1.01
